Results reported in PubChem BioAssay (EPA / NIEHS).
Inconclusive results are not listed. Activity calls are given as the source filed them. How the source made its calls: active means hit-call score of the fitted dose curve at least 0.9, where 1 is the maximum; inconclusive means response in the unintended direction; inactive means score below 0.9.

Experiment: Tanguay_ZF_120hpf_PIG_legacy: (Legacy) Oregon State University Tanguay Lab 120 Hour Post-fertilization zebrafish Assay for Pigmentation Malformation (AID 2283650)
Method in brief: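 Pigment malformation recorded as a binary call at 120 hpf in zebrafish (Tropical 5D) exposed singly from 6 hpf after pronase dechorionation. Static, sealed, 28C exposure, 0.64% DMSO; mortality excludes scoring; positive-direction fit against DMSO.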
For CC1=C(C)S(=O)(=O)CCS1(=O)=O, the outcome was “inactive”. For O=C(N[C@@H](c1ccccc1)[C@@H]1CCCCN1)c1cccc(C(F)(F)F)c1Cl, the outcome was “inactive”. With CCCCC(CC)COP(=O)(OCC(CC)CCCC)OCC(CC)CCCC (stereo not drawn) the outcome was “inactive”. In the case of CCCCCCCCCCCCCCCCO, the outcome is reported as “inactive”. With CC(N)=O the outcome was “inactive”. In the case of CCCCCCC(CCCCCCCCCCC(=O)OCC(COC(C)=O)OC(C)=O)OC(C)=O (stereo not drawn), the outcome is reported as “inactive”. For CCCCCCC(C=O)=Cc1ccccc1, the outcome was “inactive”. In the case of CC(C)c1cccc(C(C)C)c1NC(=O)NS(=O)(=O)c1cc(C(C)(C)O)co1, the outcome is reported as “inactive”. In the case of CC(=O)O[C@]1(C(C)=O)CC[C@H]2[C@@H]3C=C(Cl)C4=CC(=O)[C@@H]5C[C@@H]5[C@]4(C)[C@H]3CC[C@@]21C, the outcome is reported as “inactive”. In the case of CS(=O)(=O)c1ccc([C@@H](C[C@H]2CCC(=O)C2)C(=O)Nc2cnccn2)cc1Cl, the outcome is reported as “inactive”. In the case of CO[C@@H]1COCC[C@@H]1N[C@@H]1CC[C@@](C(=O)N2CCc3ncc(C(F)(F)F)cc3C2)(C(C)C)C1, the outcome is reported as “inactive”. For CN(C)C(=O)NC1(c2ccccc2)CCN(CC[C@@]2(c3ccc(F)c(F)c3)CN(C(=O)c3ccccc3)CCO2)CC1, the outcome was “inactive”. With CCCCCCCCCC[N+](C)(C)[O-] the outcome was “inactive”.
